Several values for one entry are separate records, joined by “and”; a condition that tells them apart may be missing. Equal values may be shown once. Where a name gives a salt, the structure may show the parent alone.
What was measured:
Experiment in all cases: cell viability relative to vehicle control; higher = less cytotoxic
Conditions in all cases: 10 µM
[1] = test system: K562
In short: (§1)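 Mutant clones made by CRISPR editing and their isogenic wild-type counterparts, from four leukaemia lines, were exposed to a single 10 µM dose of each library compound for 48 h. The supernatant was then removed and CellTiter-Glo luminescence was read. Viability was reported as percent of the on-plate vehicle control.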

[2] = test system: MARIMO
In short: as §1

[3] = test system: MOLM14
In short: as §1

[4] = test system: OCI-AML2
In short: as §1

| SMILES | cell viability ([1]; SRSF2 genotype: SRSF2 P95H/wt) | cell viability ([1]; SRSF2 genotype: SRSF2 wt/wt) [%] | cell viability ([2]; SRSF2 genotype: SRSF2 P95H/wt) [%] | cell viability ([2]; SRSF2 genotype: SRSF2 wt/wt) [%] | cell viability ([3]; SRSF2 genotype: SRSF2 P95H/wt) [%] | cell viability ([3]; SRSF2 genotype: SRSF2 wt/wt) [%] | cell viability ([4]; SRSF2 genotype: P95H/wt) [%] | cell viability ([4]; SRSF2 genotype: wt/wt) [%] |
| --- | --- | --- | --- | --- | --- | --- | --- | --- |
| COC1C(O)CC(=O)OC(C)CC=CC=CC(OC2CCC(N(C)C)C(C)O2)C(C)CC(CC=O)C1OC1OC(C)C(OC2CC(C)(O)C(O)C(C)O2)C(N(C)C)C1O (stereo not given) [spiramycin] | 93.7% and 96.3% | 108 | 99.4 | 102 | 98 | 103 | 110 | 96.7 |
| CCn1c(=O)c(-c2ccc(-c3cncs3)cc2Cl)cc2cnc(Nc3ccc(N4CCN(C)CC4)cc3)nc21 | 86.2% and 86.7% | 74.6 | 75.6 | 75.9 | 46.6 | 53.2 | 71 | 61.2 |
| COc1ccc(C(=O)O)cc1O [Isovanillic acid] | 97.7% and 89.4% | 95.3 | 85.2 | 97.5 | 87.1 | 90.6 | 82.2 | 86.7 |
| COc1nccc(-c2c(-c3ccc(F)cc3)ncn2C2CCC(O)CC2)n1 (stereo not given) | 96.5% and 98.5% | 89.3 | 98.3 | 110 | 107 | 107 | 107 | 107 |
| CCOc1cc(N)c(Cl)cc1C(=O)NCC1CN(Cc2ccc(F)cc2)CCO1 (stereo not given) [Mosapride citrate] | 82.7% and 81.9% | 80 | 74.1 | 89.5 | 103 | 93.2 | 81.5 | 82.3 |
| Cc1ccc(C(=O)Cn2c3c(sc2=N)CCCC3)cc1 | 88.9% and 94.2% | 91.3 | 81.4 | 93.8 | 84 | 96.9 | 83.9 | 92.3 |
| CCc1cnn2c(NCc3ccc[n+]([O-])c3)cc(N3CCCC[C@H]3CCO)nc12 | 8.67% and 18.9% | 13.1 | 10.8 | 4.43 | 2.65 | 0.52 | 5.12 | 17.9 |
| c1cc(-c2cnn3cc(-c4ccc(N5CCNCC5)cc4)cnc23)c2cccnc2c1 | 0.29% and 0.31% | 0.27 | 0.3 | 0.3 | 0.26 | 0.32 | 0.24 | 0.25 |
| C[C@@H]1CC[C@]2(C(=O)O[C@@H]3O[C@H](CO)[C@@H](O)[C@H](O)[C@H]3O)CC[C@]3(C)C(=CC[C@@H]4[C@@]5(C)CC[C@H](O)[C@@](C)(CO)[C@@H]5CC[C@]43C)[C@@H]2[C@]1(C)O [Pedunculoside] | 109% and 108% | 113 | 108 | 97.5 | 107 | 108 | 106 | 104 |
| N[C@@H]1CN(c2c(F)cc3c(=O)c(C(=O)O)cn([C@@H]4C[C@@H]4F)c3c2Cl)CC12CC2 [Sitafloxacin hydrate] | 103% and 104% | 91.9 | 104 | 105 | 105 | 103 | 102 | 107 |
| CCCCCCCCCCCCCCCCCC(=O)O [Stearic acid] | 107% and 111% | 107 | 107 | 109 | 105 | 108 | 96.4 | 103 |
| Cc1cccc(C#Cc2ccccc2)n1 | 97.1% and 102% | 104 | 102 | 94.5 | 111 | 110 | 89.3 | 87.5 |
| CN1CCN(c2ccc3nc(-c4c(N)c5c(F)cccc5[nH]c4=O)[nH]c3c2)CC1 [Dovitinib (TKI-258, CHIR-258)] | 59.5% and 69.8% | 57.1 | 22.1 | 32.9 | 2.27 | 0.38 | 3.02 | 6.09 |
| Nc1ncn([C@H]2C[C@H](O)[C@@H](CO)O2)c(=O)n1 [Decitabine] | 77.9% and 88.9% | 80.9 | 69.5 | 73.8 | 47.4 | 39.7 | 54.4 | 58.2 |
| NNc1nncc2ccccc12 [Hydralazine hydrochloride] | 99.2% and 101% | 96.3 | 97.6 | 101 | 98.1 | 99 | 106 | 87 |
| C=C[C@@]1(C)CC(=O)[C@]2(O)[C@@]3(C)[C@@H](O)CCC(C)(C)[C@@H]3[C@H](O)[C@H](OC(C)=O)[C@@]2(C)O1 [Forskolin] | 96.8% and 104% | 94 | 99 | 88.6 | 92.6 | 101 | 105 | 96.1 |
| CC(=O)N1CCC(Nc2cc(C(=O)NC[C@H](O)CN3CCc4ccccc4C3)ncn2)CC1 | 91.8% and 96.6% | 90.9 | 88.8 | 103 | 87.6 | 94.5 | 78.3 | 85.2 |
| C[C@]12CCC(=O)C=C1CC[C@@H]1[C@@H]2[C@@H](O)C[C@@]2(C)[C@H]1CC[C@]2(O)C(=O)CO [Hydrocortisone (Cortisol)] | 99.7% and 98.6% | 110 | 105 | 99 | 107 | 100 | 109 | 118 |
| COc1cccc(C(N)=O)c1 [3-Methoxybenzamide] | 106% and 99.6% | 111 | 104 | 102 | 103 | 107 | 101 | 115 |
| O.O.O.O.O.O.O.[Cl][La]([Cl])[Cl] [Lanthanum(III) chloride heptahydrate] | 107% and 102% | 102 | 109 | 114 | 107 | 104 | 99.2 | 99.4 |

| SMILES | cell viability ([1]; SRSF2 genotype: SRSF2 P95H/wt) | cell viability ([1]; SRSF2 genotype: SRSF2 wt/wt) [%] | cell viability ([2]; SRSF2 genotype: SRSF2 P95H/wt) [%] | cell viability ([2]; SRSF2 genotype: SRSF2 wt/wt) [%] | cell viability ([3]; SRSF2 genotype: SRSF2 P95H/wt) [%] | cell viability ([3]; SRSF2 genotype: SRSF2 wt/wt) [%] | cell viability ([4]; SRSF2 genotype: P95H/wt) [%] | cell viability ([4]; SRSF2 genotype: wt/wt) [%] |
| --- | --- | --- | --- | --- | --- | --- | --- | --- |
| COc1cc([C@H]2OC[C@H]3[C@@H]2CO[C@@H]3c2ccc(O[C@@H]3O[C@H](CO)[C@@H](O)[C@H](O)[C@H]3O)c(OC)c2)ccc1O[C@@H]1O[C@H](CO)[C@@H](O)[C@H](O)[C@H]1O [Pinoresinol diglucoside] | 105% and 104% | 101 | 105 | 108 | 105 | 103 | 104 | 109 |
| COc1ccc(C2CNC(=O)C2)cc1OC1CCCC1 (stereo not given) [Rolipram] | 92.9% and 98% | 98.6 | 104 | 102 | 101 | 103 | 108 | 110 |
| CN1CCN(Cc2ccc(NC(=O)Cc3ccc(Oc4cc(NC(=O)C5CC5)ncn4)cc3)cc2C(F)(F)F)CC1 | 30.9% and 36.5% | 23.8 | 4.48 | 2.16 | 1.39 | 0.45 | 1 | 5.81 |
| CC(=O)O[C@H]1C[C@@]2(C)[C@@H](C[C@@H](O)[C@H]3[C@@]4(C)CC[C@@H](O)[C@@H](C)[C@@H]4CC[C@@]32C)/C1=C(\CCC=C(C)C)C(=O)O [Fusidate Sodium] | 101% and 95.3% | 102 | 102 | 104 | 102 | 100 | 94.7 | 108 |
| CCCCCC1C(=O)CCC1CC(=O)OCCC (stereo not given) [Prohydrojasmon] | 100% and 102% | 109 | 98.6 | 98.6 | 95.8 | 106 | 110 | 118 |
| CC(C)(F)C[C@H](N[C@@H](c1ccc(-c2ccc(S(C)(=O)=O)cc2)cc1)C(F)(F)F)C(=O)NC1(C#N)CC1 [Odanacatib (MK 0822)] | 98.7% and 103% | 93.4 | 94.5 | 102 | 104 | 104 | 101 | 102 |
| CC(C)(OCc1nn(Cc2ccccc2)c2ccccc12)C(=O)O [Bindarit] | 102% and 106% | 112 | 108 | 103 | 101 | 106 | 118 | 107 |
| C[C@]12CCC3=C4CCC(=O)C=C4CC[C@H]3[C@@H]1CC[C@@]2(O)CC#N [Dienogest] | 104% and 96.7% | 102 | 93 | 107 | 100 | 103 | 104 | 106 |
| Nc1ncccc1-c1nc2ccc(-c3ccccc3)nc2n1-c1ccc(C2(N)CCC2)cc1 [Miransertib (ARQ 092)HCl] | 35.5% and 48% | 30.4 | 75.3 | 72.4 | 39.3 | 48.1 | 33 | 49.2 |
| NC(=O)Cc1cccc(C(=O)c2ccccc2)c1N [Nepafenac] | 96.5% and 95.7% | 91.7 | 93.8 | 93.8 | 95.4 | 96.5 | 87.7 | 92.4 |
| C[C@H]1[C@H](NC(=O)/C(=N\OC(C)(C)C(=O)O)c2csc(N)n2)C(=O)N1S(=O)(=O)O [Aztreonam (Azactam, Cayston)] | 106% and 99.5% | 109 | 96.8 | 112 | 103 | 108 | 98.4 | 104 |
| C[C@H](N[C@@H](CCc1ccccc1)C(=O)O)C(=O)N1CCC[C@H]1C(=O)O [Enalaprilat dihydrate] | 103% and 100% | 100 | 98.7 | 109 | 102 | 103 | 99.4 | 108 |
| CC1(C)S[C@@H]2[C@H](NC(=O)[C@H](N)c3ccccc3)C(=O)N2[C@H]1C(=O)OCOC(=O)[C@@H]1N2C(=O)C[C@H]2S(=O)(=O)C1(C)C [Sultamicillin] | 100% and 98.8% | 106 | 93.1 | 101 | 97.2 | 102 | 103 | 116 |
| CO[C@@H](C(=O)N1Cc2[nH]nc(NC(=O)c3ccc(N4CCN(C)CC4)cc3)c2C1)c1ccccc1 | 40.2% and 48.7% | 34.3 | 63.3 | 69.4 | 14.3 | 12.9 | 6.56 | 19.3 |
| CN1CCC(=C2c3ccccc3CC(=O)c3sccc32)CC1 [Ketotifen fumarate (Zaditor)] | 104% and 101% | 97.7 | 94.7 | 104 | 94.6 | 101 | 91 | 107 |
| COC(=O)C1=CO[C@@H](O[C@@H]2O[C@H](CO)[C@@H](O)[C@H](O)[C@H]2O)[C@@H]2[C@H](C)O[C@@H](O)C[C@H]12 [Morroniside] | 93.4% and 87.6% | 93 | 85.3 | 97.1 | 88.1 | 89.3 | 88.8 | 106 |
| CC1(C)C2CCC1(C)C(O)C2 (single isomer, unassigned; (+)) [(+)-Borneol] | 96.5% and 99.3% | 105 | 100 | 106 | 101 | 103 | 101 | 98 |
| CC(C)N1CCN(Cc2cnc(-c3cc(-c4cccc5[nH]ccc45)cc4[nH]ncc34)o2)CC1 | 39.8% and 29.8% | 36.8 | 53.7 | 52.9 | 68.2 | 61.6 | 30.8 | 39.8 |
| CCOC(=O)c1ncn2c1CN(C)C(=O)c1cc(F)ccc1-2 [Flumazenil] | 107% and 101% | 108 | 95.9 | 107 | 106 | 101 | 94 | 103 |
| CNC[C@H](O)[C@@H](O)[C@H](O)[C@H](O)CO.CNC[C@H](O)[C@@H](O)[C@H](O)[C@H](O)CO.O=C([O-])CN(CCN(CC(=O)[O-])CC(=O)O)CCN(CC(=O)[O-])CC(=O)O.[Gd+3] [Gadopentetate Dimeglumine] | 96.2% and 95.2% | 101 | 94.1 | 98.4 | 99.2 | 98 | 98.2 | 97.7 |

— the supplement of paper PMC10981050
